According to the supplement of paper PMC6555819:

Experiments:
Assay in all cases: PBM binding z-score (relative to random genomic background probes); higher = stronger binding; sequences stand for … in GC…GCGATTGACAGCGTAGAATGAAGG
[1] = test system: FXR:RXRa (NR concentration 270 nM, RXRa partner concentration 90 nM)
Outline: (§1)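 Ligand-free nuclear receptor dimers were bound for 1 h to custom Agilent 4×180K protein-binding microarrays. Detection used antibodies against each partner (one per run). Binding z-scores rest on regression-normalized fluorescence, with random background probes as the reference.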

[2] = test system: LXRa:RXRa (NR concentration 270 nM, RXRa partner concentration 90 nM)
Outline: as §1

[3] = test system: LXRa homodimer (NR concentration 270 nM)
Outline: as §1

[4] = test system: LXRb:RXRa (NR concentration 270 nM, RXRa partner concentration 90 nM)
Outline: as §1

[5] = test system: LXRb homodimer (NR concentration 270 nM)
Outline: as §1

[6] = test system: PPARa:RXRa (NR concentration 270 nM, RXRa partner concentration 90 nM)
Outline: as §1

[7] = test system: PPARg:RXRa (NR concentration 180 nM, RXRa partner concentration 90 nM)
Outline: as §1

[8] = test system: PPARg:RXRa 270nM:90nM, anti-RXR (NR concentration 270 nM, RXRa partner concentration 90 nM)
Outline: as §1

[9] = test system: PPARg:RXRa 30nM:10nM, anti-RXR (NR concentration 30 nM, RXRa partner concentration 10 nM)
Outline: as §1

[10] = test system: PPARg:RXRa 90nM:30nM, anti-RXR (NR concentration 90 nM, RXRa partner concentration 30 nM)
Outline: as §1

[11] = test system: PPARg:RXRa DBDmut IVT, anti-RXR (DBD mutation: RXRa K156A/R161A, NR concentration 270 nM, RXRa partner concentration 90 nM)
Outline: as §1

[12] = test system: PPARg:RXRa IVT, anti-PPARg (NR concentration 270 nM, RXRa partner concentration 90 nM)
Outline: as §1

[13] = test system: PPARg DBDmut:RXRa IVT, anti-PPARg (DBD mutation: PPARg1 K132A/R137A, NR concentration 270 nM, RXRa partner concentration 90 nM)
Outline: as §1

[14] = test system: PPARg DBDmut IVT, anti-PPARg (DBD mutation: PPARg1 K132A/R137A, NR concentration 270 nM)
Outline: as §1

[15] = test system: PPARg homodimer (NR concentration 180 nM)
Outline: as §1

[16] = test system: PXR:RXRa (NR concentration 270 nM, RXRa partner concentration 90 nM)
Outline: as §1

[17] = test system: PXR homodimer (NR concentration 270 nM)
Outline: as §1

[18] = test system: RARa:RXR (NR concentration 270 nM, RXRa partner concentration 90 nM)
Outline: as §1

[19] = test system: RARa homodimer (NR concentration 270 nM)
Outline: as §1

[20] = test system: RARb:RXRa (NR concentration 270 nM, RXRa partner concentration 90 nM)
Outline: as §1

| Sequence | PBM binding z-score [1] | PBM binding z-score [2] | PBM binding z-score [3] | PBM binding z-score [4] | PBM binding z-score [5] | PBM binding z-score [6] | PBM binding z-score [7] | PBM binding z-score [8] | PBM binding z-score [9] | PBM binding z-score [10] | PBM binding z-score [11] | PBM binding z-score [12] | PBM binding z-score [13] | PBM binding z-score [14] | PBM binding z-score [15] | PBM binding z-score [16] | PBM binding z-score [17] | PBM binding z-score [18] | PBM binding z-score [19] | PBM binding z-score [20] |
| --- | --- | --- | --- | --- | --- | --- | --- | --- | --- | --- | --- | --- | --- | --- | --- | --- | --- | --- | --- | --- |
| CAGCCTGGGTCAGGGCCAGTATAGGAGGAACGTT | 0.78 | 0.261 | -0.628 | 0.24 | -1.02 | 2.03 | 0.871 | 0.727 | -0.545 | 0.0759 | -0.161 | 1.32 | -1.28 | -1.68 | 0.728 | 0.109 | -0.685 | 0.59 | -0.125 | 2.83 |
| CGTCCAAGGTCAGAGAAGTCAGTGAATGCCGAGT | 4.48 | 2.9 | 0.222 | 2.17 | -0.0616 | 3.73 | 1.89 | 2.54 | 0.704 | 1.5 | 2.46 | 2.18 | -0.292 | -0.903 | 1.38 | 2.55 | 0.728 | 2.86 | 0.262 | 4.68 |
| TCGAGTAGGTTAGTCGGCGCATTCAGCCAACATA | -0.102 | -0.169 | -0.745 | -0.439 | -1.53 | 0.0972 | -0.358 | 0.362 | 0.699 | 0.562 | 1.73 | 0.854 | -1.61 | -1.56 | -0.687 | -0.463 | -0.787 | -0.68 | -0.479 | -0.141 |
| ATATGTAGGTTATCGTGTCATTCAGTTTGCGCAT | 0.97 | 1.3 | 0.641 | 1.5 | 0.855 | 3.55 | 5.76 | 5.11 | 2.48 | 4.38 | 7.74 | 7.44 | 2.49 | 2.15 | 1.76 | 1.17 | 0.812 | 1.16 | 0.933 | 1.32 |
| GCTTGTGGATCAAGGTTAAGAAAGACTAAGCTAA | 0.286 | 0.783 | -0.433 | 0.442 | -0.254 | 1.52 | 0.82 | 1.79 | 0.395 | 1.24 | 0.991 | 1.19 | -0.0361 | 0.0112 | 0.339 | 0.429 | -0.166 | 0.735 | -0.249 | 0.702 |
| TCATATAGTTAAACAGGTGAAAGTCCGTAAGTTA | 1.06 | 1.1 | 0.478 | 1.1 | 0.356 | 1.7 | 1.25 | 2.68 | 4.38 | 3.42 | 2.65 | 1.54 | 1.36 | 1.6 | 1.34 | 0.848 | 0.543 | 1.2 | 1.91 | 0.698 |
| GCTTCTAGGTCAACTGATGGTCAGCTAAAGCTCG | 4.49 | 3.12 | 0.562 | 2.48 | 1.06 | 4.69 | 6.35 | 5.64 | 3.01 | 5.05 | 7.69 | 7.25 | 0.0953 | 0.797 | 2.01 | 1.97 | -0.405 | 3.16 | 0.124 | 4.42 |
| AGAATGAGGTAACCAAAGATCAGGGAAACGCTTG | -0.0845 | 3.81 | -0.311 | 0.439 | -0.22 | 1.21 | 1.15 | 0.888 | 0.575 | 0.541 | 3.05 | 2.17 | 1.22 | 1.42 | -0.124 | 0.0437 | -0.0264 | 0.577 | 0.155 | 0.403 |
| TCGAGTAGGTTAGGGGCATTAAGAATGGCGTCGA | 0.466 | 0.479 | -0.184 | 0.739 | -0.27 | 1.34 | 1.07 | 2.13 | 1.32 | 1.98 | 2.21 | 1.23 | -0.687 | -1.11 | 0.475 | 0.596 | 0.671 | 0.713 | -0.193 | 1.04 |
| GCTTGGAGATCAAGGTTAAGAAAGACTAAGCTAA | 0.0543 | 0.942 | -0.403 | 0.686 | -1.08 | 1.57 | 0.135 | 0.864 | 0.225 | 0.671 | -0.178 | 0.209 | -0.0376 | -0.611 | 0.0193 | 0.278 | -0.313 | 1.12 | -0.305 | 0.871 |
| CGTCCAAGGTCAATGCCAGGTCAGTGAAAGCATT | 7.1 | 5.52 | 3.08 | 4.42 | 1.04 | 5.11 | 4.05 | 4.59 | 1.16 | 3.45 | 2.99 | 3.63 | 0.209 | -0.326 | 7.26 | 5.48 | 2.85 | 6.58 | 1.59 | 5.39 |
| CGTCCAAGGTCAGCAGGTCAGTGGAAGCGACGTG | 5.74 | 3.85 | 0.538 | 2.96 | -0.217 | 4.94 | 4.05 | 4.15 | 0.99 | 2.87 | 2.83 | 3.58 | -0.161 | -0.183 | 2.96 | 3.57 | 0.377 | 4.3 | 0.462 | 5.23 |
| CCTAGCTGGCCAGGGTCACTCAAGCATTTCGCTT | 1.96 | 1.65 | -0.664 | 1.94 | -1.02 | 2.99 | -0.0183 | 1.17 | -0.834 | -0.172 | -0.189 | -0.187 | -0.962 | -0.97 | 0.811 | 2.53 | -0.342 | 3.04 | -0.133 | 2.35 |
| ACTATTAGTTGACACGAGGGCAACCGATAGGTTG | 1.1 | 1.04 | 0.219 | 0.64 | 0.129 | 1.21 | 1.06 | 0.472 | 0.354 | 0.356 | 0.272 | 1.04 | 0.784 | 0.778 | 0.695 | 1.75 | 0.634 | 1.74 | 0.708 | 1.59 |
